From PubChem BioAssay (EPA / NIEHS)
Active and inactive are the calls of the source. The calls were made as follows: active = hit-call score of the fitted dose curve at least 0.9, where 1 is the maximum; inactive = score below 0.9.

Assay: ATG_M_06_CIS: Attagene CIS-FACTORIAL HepG2 Assay for M06 Transcription Factor (Internal Marker) (AID 2282950)
Conditions: HepG2 Attagene CIS-FACTORIAL M06 internal marker reporter; actives raise or lower the signal
Experimental: ATG_CIS is a cell-based, multiplexed-readout assay that uses HepG2, a human liver cell line, with measurements taken at 24 hours after chemical dosing in a 24-well plate.ATG_M_06_CIS is one of 52 assay component(s) measured or calculated from the ATG_CIS assay. It is designed to make measurements of mRNA induction, a form of inducible reporter, as detected with fluorescence intensity signals by Reverse transcription polymerase chain reaction (RT-PCR) and Capillary electrophoresis technology.Data from the assay component ATG_M_06_CIS was analyzed into 1 assay endpoint. This assay endpoint, ATG_M_06_CIS, was analyzed with bidirectional fitting relative to DMSO as the negative control and baseline of activity. Using a type of inducible reporter, measures of mRNA for gain or loss-of-signal activity can be used to understand the background control at the transcription factor-level as they relate to the gene . Furthermore, this assay endpoint can be referred to as a secondary readout, because this assay has produced multiple assay endpoints where this one serves a background control function. To generalize the intended target to other relatable targets, this assay endpoint is annotated to the background measurement intended target family, where the subfamily is internal marker.
Human liver HepG2 cells are transiently transfected with multiple reporter transcription units (MRTUs) in 6-well plates using FuGene 6 reagent (Roche; 3 ml FuGene/1 mg DNA). The MRTU constructs are regulated by a cis-regulating element (promoter). […] A major difference between the CIS and TRANS system is that in CIS activities of endogenous TFs are measured, whereas the TRANS assay evaluates changes in activities of exogenous, chimeric NR-Gal4 proteins. […] At the end of 24 hour incubation, total RNA was isolated using TriZol reagent (Invitrogen). The isolated RNA is then reverse-transcribed using oligo(dT) primer and Mo-MLV reverse transcriptase (Invitrogen) with DNAse I (Ambion) treatment for 30 min. The one-tenth of the produced cDNA was amplified by PCR using Taq DNA polymerase (Invitrogen) and two reporter sequence-specific primers. The PCR products were fluorescently labeled by primer extension with 6-arboxyfluorescein (6-FAM) 5'-labeled reporter sequence-specific primer (2 min at 95 C, 20 s at 68 C and 10 min at 72 C) and these products were digested with 5U of HpaI (New England Biolabs) for 2h at 37 C. The fragments were purified using Qiaquick PCR columns (Qiagen), analyzed on an ABI 3130xL genetic analyzer (Applied Biosystems) with peak positions identified by using a set of X-rhodamine (ROX)-labeled MapMarker1000 molecular weight standards (BioVentures). The raw capillary electrophoresis data was processed using Attagraph software (Attagene).
With `COCCO` the outcome was “inactive”.
For `CCCCC(CC)COC(=O)c1ccccc1C(=O)O` (stereo not given), the outcome was “inactive”.
With `CCN(CC)C(=O)c1cccc(C)c1` the outcome was “inactive”.
In the case of `COc1nc(C)nc(NC(=O)NS(=O)(=O)c2ccccc2OCCCl)n1`, the outcome is reported as “inactive”.
For `CCCCCOC(=O)COc1cc(N2C(=O)C3=C(CCCC3)C2=O)c(F)cc1Cl`, the outcome was “inactive”.
In the case of `O=C(O)C1(C(=O)Nc2ccc(Cl)cc2Cl)CC1`, the outcome is reported as “inactive”.
With `COC(=O)c1ccc(CNS(C)(=O)=O)cc1S(=O)(=O)NC(=O)Nc1nc(OC)cc(OC)n1` the outcome was “inactive”.
For `O=C(c1ccccc1)C1CCCCC1`, the outcome was “inactive”.
For `CCOC(=O)C(C)Oc1ccc(Oc2nc3ccc(Cl)cc3o2)cc1` (stereo not given), the outcome was “inactive”.
In the case of `CCC(C)OC(=O)N1CCCCC1CCO` (stereo not given), the outcome is reported as “inactive”.
With `N#CSCSc1nc2ccccc2s1` the outcome was “inactive”.
In the case of `CCNc1nc(N)nc(Cl)n1`, the outcome is reported as “inactive”.
In the case of `O=C(O)c1ccccc1`, the outcome is reported as “inactive”.
For `COC(=O)c1cccc(C)c1S(=O)(=O)NC(=O)Nc1nc(OCC(F)(F)F)nc(N(C)C)n1`, the outcome was “inactive”.
In the case of `S=C(S)NCCNC(=S)S.[Mn+2].[S-]C([S-])=NCCN=C([S-])[S-].[Zn+2]`, the outcome is reported as “inactive”.
For `CC(C)CCCCCCc1ccc(O)cc1`, the outcome was “inactive”.
With `N[C@@H](Cc1cc(I)c(Oc2ccc(O)c(I)c2)c(I)c1)C(=O)O` the outcome was “inactive”.
With `OB(O)O` the outcome was “inactive”.
For `CCN(Cc1c(F)cccc1Cl)c1c([N+](=O)[O-])cc(C(F)(F)F)cc1[N+](=O)[O-]`, the outcome was “inactive”.
With `COC(=O)c1ccc(I)cc1S(=O)(=O)NC(=O)Nc1nc(C)nc(OC)n1` the outcome was “inactive”.
In the case of `O=C(Nc1ccc([N+](=O)[O-])cc1Cl)c1cc(Cl)ccc1O`, the outcome is reported as “inactive”.
With `C#CCOC(=O)[C@@H](C)Oc1ccc(Oc2ncc(Cl)cc2F)cc1` the outcome was “inactive”.
With `CCC(O)=C1C(=O)CC(C(=O)O)CC1=O` (stereo not given) the outcome was “inactive”.
With `COC(=O)c1ccccc1S(=O)(=O)NC(=O)Nc1nc(OC(F)F)cc(OC(F)F)n1` the outcome was “inactive”.
With `CCCCOCCOCCOCc1cc2c(cc1CCC)OCO2` the outcome was “inactive”.
For `CCOC(=O)COc1cc(-n2ncc(C(F)(F)F)c(C)c2=O)c(F)cc1Cl`, the outcome was “inactive”.
In the case of `S=C([S-])NCCNC(=S)[S-].[Mn+2]`, the outcome is reported as “inactive”.
In the case of `CCCOC(=O)NCCCN(C)C`, the outcome is reported as “inactive”.
With `CCCCCCC(C)OC(=O)COc1nc(F)c(Cl)c(N)c1Cl` (stereo not given) the outcome was “inactive”.
For `CCOC(=O)NCCOc1ccc(Oc2ccccc2)cc1`, the outcome was “inactive”.
With `CN(C)C(=O)Nc1ccc(Cl)c(Cl)c1` the outcome was “inactive”.
In the case of `CCOC(=O)c1ccc(O)cc1`, the outcome is reported as “inactive”.
With `CCOC(=O)C(C)Oc1ccc(Oc2cnc3cc(Cl)ccc3n2)cc1` (stereo not given) the outcome was “inactive”.
For `COc1c(Cl)ccc(Cl)c1C(=O)O`, the outcome was “inactive”.
For `Oc1ccc(C(c2ccc(O)cc2)C(Cl)(Cl)Cl)cc1`, the outcome was “inactive”.
In the case of `O=C(c1ccc(O)cc1O)c1ccc(O)cc1O`, the outcome is reported as “inactive”.
In the case of `CC(C)(C)[C@@H](O)[C@@H](Cc1ccc(Cl)cc1)n1cncn1`, the outcome is reported as “inactive”.
With `CSC(=O)c1cccc2nnsc12` the outcome was “inactive”.
With `C#C[C@]1(O)CC[C@H]2[C@@H]3CCC4=CC(=O)CC[C@@H]4[C@H]3CC[C@@]21CC` the outcome was “inactive”.
With `CCCCOC(=O)[C@@H](C)Oc1ccc(Oc2ccc(C(F)(F)F)cn2)cc1` the outcome was “inactive”.
